From PubChem BioAssay (NCATS)
Inconclusive results are not listed. Entries that show only a call come without a potency. Active and inactive are the calls of the source. Calls follow the shape of the dose curve; as a rule, active = well fitted inhibition curve with a large enough effect; inconclusive = small, poorly fitted or top-dose-only effect; inactive = flat fitted curve, though single readings scatter.

Test system: N140
Assay: qHTS profiling for inhibitors of Plasmodium falciparum proliferation (AID 504749); also: nearly all actives have a fitted effect of over 60% in size
Settings: P. falciparum in erythrocytes, SYBR Green DNA, 72 h; series mostly up to 28.7 µM
Procedure, shortened: (§1)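 P. falciparum-infected erythrocytes (0.3% parasitemia, 2.5% hematocrit) incubated with compound 72 h at 37 C, 5% CO2. Parasite DNA detected by SYBR Green after lysis, overnight at room temperature; normalised to 0.29 uM artemisinin and DMSO.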
Potency is read from the fitted curve at half-maximal effect.

| Compound | Potency |
| --- | --- |
| Cc1cn([C@H]2C[C@H](O)[C@@H](CO)O2)c(=O)[nH]c1=O | inactive |
| CCCCCCCCCCCCCCCC(=O)OCC(COC(=O)CCCCCCCCCCCCCCC)OC(=O)CCCCCCCCCCCCCCC | inactive |
| CC(C(=O)O)c1ccc(N2Cc3ccccc3C2=O)cc1 (stereo not given) | inactive |
| CC(C)=O | inactive |
| Cc1c(C)c2c(c(C)c1O)CC[C@@](C)(CCC[C@@H](C)CCC[C@@H](C)CCCC(C)C)O2 | inactive |
| CO[C@H](C(=O)[C@@H](O)[C@@H](C)O)C1Cc2cc3cc(O[C@H]4C[C@@H](O[C@H]5C[C@@H](O)[C@H](O)[C@@H](C)O5)[C@@H](O)[C@@H](C)O4)c(C)c(O)c3c(O)c2C(=O)[C@H]1O[C@H]1C[C@@H](O[C@H]2C[C@@H](O[C@H]3C[C@](C)(O)[C@H](O)[C@@H](C)O3)[C@H](O)[C@@H](C)O2)[C@H](O)[C@@H](C)O1 (stereo not given in full) | 126 nM (active) |
| O=C(O)CN(CCN(CC(=O)O)CC(=O)O)CC(=O)O | inactive |
| CCC(=O)NCCC1CCc2ccc3c(c21)CCO3 (stereo not given) | inactive |
| CCOc1ccc2c(c1)C(C)=CC(C)(C)N2 | inactive |
| COCC(=O)Nc1cc(Sc2ccccc2)ccc1N=C(NC(=O)OC)NC(=O)OC | inactive |
| Cc1cc(C(=O)NNCc2ccccc2)no1 | inactive |
| IC(I)I | inactive |
| C=CCSSSCC=C | inactive |
| O=C(O)c1cc(=O)c2c3nc4ccccc4oc-3cc(=O)c2[nH]1 | inactive |
| CCCCCCC(O)C/C=C/CCCCCCCC(=O)O (stereo not given) | inactive |
| C[C@]12O[C@H](C[C@]1(O)CO)n1c3ccccc3c3c4c(c5c6ccccc6n2c5c31)CNC4=O | 282 nM (active) |
| CC1=CCC(C(C)(C)O)CC1 (stereo not given) | inactive |

Test system: P93_24
Assay: as above
Settings: P. falciparum in erythrocytes, SYBR Green DNA, 72 h; series mostly up to 28.7 µM
Procedure, shortened: as §1

| Compound | Potency |
| --- | --- |
| CCCC(=O)Nc1ncnc2c1ncn2C1OC2COP(=O)(O)OC2C1OC(=O)CCC (stereo not given) | inactive |
| CCCCCCCCCCCCCC[n+]1ccc(C)cc1 | 3550 nM (active) |
| CC(NNC(=O)c1ccccc1)c1ccccc1 (stereo not given) | inactive |
| COC(C(=O)C(O)C(C)O)C1Cc2cc3cc(OC4CC(OC5CC(O)C(O)C(C)O5)C(O)C(C)O4)c(C)c(O)c3c(O)c2C(=O)C1OC1CC(OC2CC(OC3CC(C)(O)C(O)C(C)O3)C(O)C(C)O2)C(O)C(C)O1 (stereo not given) | 178 nM (active) |
| Nc1c(N=Nc2ccc(-c3ccc(N=Nc4cc(S(=O)(=O)O)c5ccccc5c4N)cc3)cc2)cc(S(=O)(=O)O)c2ccccc12 | inactive |
| Cc1c(C)c2c(c(C)c1O)CC[C@@](C)(CCC[C@H](C)CCC[C@H](C)CCCC(C)C)O2 | inactive |
| CCOC(=O)C1=C(C)NC(C)=C(C(=O)OCC)C1c1ccccc1C=CC(=O)OC(C)(C)C | 7080 nM (active) |
| CC(C)N=c1cc2n(-c3ccc(Cl)cc3)c3ccccc3nc-2cc1Nc1ccc(Cl)cc1 | inactive |
| COC(=O)[C@H]1[C@H]2C[C@@H]3c4[nH]c5ccccc5c4CCN3C[C@H]2C[C@@H](OC(=O)c2cc(OC)c(OC)c(OC)c2)[C@@H]1OC | 126 nM (active) |
| CC1=C(/C=C/C(C)=C/C=C/C(C)=C/C=C/C=C(C)/C=C/C=C(C)/C=C/C2=C(C)CCCC2(C)C)C(C)(C)CCC1 | inactive |
| Cc1cn([C@H]2C[C@H](O)[C@@H](CO)O2)c(=O)[nH]c1=O | inactive |
| CCCCCCCCCCCCCCCC(=O)OCC(COC(=O)CCCCCCCCCCCCCCC)OC(=O)CCCCCCCCCCCCCCC | inactive |
| CC(C(=O)O)c1ccc(N2Cc3ccccc3C2=O)cc1 (stereo not given) | inactive |
| CC(C)=O | inactive |
| CO[C@H](C(=O)[C@@H](O)[C@@H](C)O)C1Cc2cc3cc(O[C@H]4C[C@@H](O[C@H]5C[C@@H](O)[C@H](O)[C@@H](C)O5)[C@@H](O)[C@@H](C)O4)c(C)c(O)c3c(O)c2C(=O)[C@H]1O[C@H]1C[C@@H](O[C@H]2C[C@@H](O[C@H]3C[C@](C)(O)[C@H](O)[C@@H](C)O3)[C@H](O)[C@@H](C)O2)[C@H](O)[C@@H](C)O1 (stereo not given in full) | 112 nM (active) |
| O=C(O)CN(CCN(CC(=O)O)CC(=O)O)CC(=O)O | inactive |
| CCC(=O)NCCC1CCc2ccc3c(c21)CCO3 (stereo not given) | inactive |
| CCOc1ccc2c(c1)C(C)=CC(C)(C)N2 | inactive |
| COCC(=O)Nc1cc(Sc2ccccc2)ccc1N=C(NC(=O)OC)NC(=O)OC | inactive |
| Cc1cc(C(=O)NNCc2ccccc2)no1 | inactive |
| IC(I)I | inactive |
| CCCCCCC(O)C/C=C/CCCCCCCC(=O)O (stereo not given) | inactive |
| C[C@]12O[C@H](C[C@]1(O)CO)n1c3ccccc3c3c4c(c5c6ccccc6n2c5c31)CNC4=O | 355 nM (active) |
| CC1=CCC(C(C)(C)O)CC1 (stereo not given) | inactive |

Test system: P94_40
Assay: as above
Settings: P. falciparum in erythrocytes, SYBR Green DNA, 72 h; series mostly up to 28.7 µM
Procedure, shortened: as §1

| Compound | Potency |
| --- | --- |
| CCCC(=O)Nc1ncnc2c1ncn2C1OC2COP(=O)(O)OC2C1OC(=O)CCC (stereo not given) | inactive |
| CCCCCCCCCCCCCC[n+]1ccc(C)cc1 | 4470 nM (active) |
| C[C@]12CCC(=O)C=C1CC[C@@H]1[C@@H]2[C@@H](O)C[C@@]2(C)[C@H]1CC[C@]2(O)C(=O)COP(=O)(O)O | inactive |
| CC(NNC(=O)c1ccccc1)c1ccccc1 (stereo not given) | inactive |
| COC(C(=O)C(O)C(C)O)C1Cc2cc3cc(OC4CC(OC5CC(O)C(O)C(C)O5)C(O)C(C)O4)c(C)c(O)c3c(O)c2C(=O)C1OC1CC(OC2CC(OC3CC(C)(O)C(O)C(C)O3)C(O)C(C)O2)C(O)C(C)O1 (stereo not given) | 126 nM (active) |
| Nc1c(N=Nc2ccc(-c3ccc(N=Nc4cc(S(=O)(=O)O)c5ccccc5c4N)cc3)cc2)cc(S(=O)(=O)O)c2ccccc12 | inactive |
| Cc1c(C)c2c(c(C)c1O)CC[C@@](C)(CCC[C@H](C)CCC[C@H](C)CCCC(C)C)O2 | inactive |
| COC(=O)[C@H]1[C@H]2C[C@@H]3c4[nH]c5ccccc5c4CCN3C[C@H]2C[C@@H](OC(=O)c2cc(OC)c(OC)c(OC)c2)[C@@H]1OC | 316 nM (active) |
| CC1=C(/C=C/C(C)=C/C=C/C(C)=C/C=C/C=C(C)/C=C/C=C(C)/C=C/C2=C(C)CCCC2(C)C)C(C)(C)CCC1 | inactive |
| Cc1cn([C@H]2C[C@H](O)[C@@H](CO)O2)c(=O)[nH]c1=O | inactive |
| CCCCCCCCCCCCCCCC(=O)OCC(COC(=O)CCCCCCCCCCCCCCC)OC(=O)CCCCCCCCCCCCCCC | inactive |
| CC(C(=O)O)c1ccc(N2Cc3ccccc3C2=O)cc1 (stereo not given) | inactive |
| CO[C@H](C(=O)[C@@H](O)[C@@H](C)O)C1Cc2cc3cc(O[C@H]4C[C@@H](O[C@H]5C[C@@H](O)[C@H](O)[C@@H](C)O5)[C@@H](O)[C@@H](C)O4)c(C)c(O)c3c(O)c2C(=O)[C@H]1O[C@H]1C[C@@H](O[C@H]2C[C@@H](O[C@H]3C[C@](C)(O)[C@H](O)[C@@H](C)O3)[C@H](O)[C@@H](C)O2)[C@H](O)[C@@H](C)O1 (stereo not given in full) | 112 nM (active) |
| O=C(O)CN(CCN(CC(=O)O)CC(=O)O)CC(=O)O | inactive |
| CCC(=O)NCCC1CCc2ccc3c(c21)CCO3 (stereo not given) | inactive |
| CCOc1ccc2c(c1)C(C)=CC(C)(C)N2 | inactive |
| COCC(=O)Nc1cc(Sc2ccccc2)ccc1N=C(NC(=O)OC)NC(=O)OC | inactive |
| Cc1cc(C(=O)NNCc2ccccc2)no1 | inactive |
| IC(I)I | inactive |
| C=CCSSSCC=C | inactive |
| O=C(O)c1cc(=O)c2c3nc4ccccc4oc-3cc(=O)c2[nH]1 | inactive |
| CCCCCCC(O)C/C=C/CCCCCCCC(=O)O (stereo not given) | inactive |
| C[C@]12O[C@H](C[C@]1(O)CO)n1c3ccccc3c3c4c(c5c6ccccc6n2c5c31)CNC4=O | 282 nM (active) |
| CC1=CCC(C(C)(C)O)CC1 (stereo not given) | inactive |
